PubChem BioAssay (NCATS)
Records with an inconclusive call do not appear. Entries that show only a call come without a potency. The source made the active and inactive calls. Calls follow the shape of the dose curve; as a rule, active = well fitted cell-killing curve with a large enough effect; inconclusive = small, poorly fitted or top-dose-only effect, or effect the other way; inactive = flat fitted curve, though single readings scatter.

Legend:
Tov-21-G = assay: Primary qHTS to identify gynecologic anti-cancer compounds using libraries of approved drugs and bioactive compounds (AID 1345084); conditions: Gynecologic cancer cell panel viability, ATPlite luminescence, 48 h; series mostly up to 57.5 µM; also: nearly all actives have a fitted effect of over 55% in size
In short: (§1)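 ATP-based viability (ATPlite), 1,000 cells/well, 16 h pre-incubation, 48 h compound at 37 C, 5% CO2, 15 min RT before read.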

Tov112D = assay: as above; conditions: Gynecologic cancer cell panel viability, ATPlite luminescence, 48 h; series mostly up to 57.5 µM
In short: as §1
Potency is read from the fitted curve at half-maximal effect.

How did the Potency (Tov-21-G) turn out when `COCCN(C(=O)c1cc(OC)c(OC)c(OC)c1)c1nc(-c2ccccc2)cs1` was run?
Its Potency is “inactive”.

And the Potency (Tov112D)?
Its Potency is “inactive”.

Which Potency (Tov-21-G) does the source give for `CNc1cccc(CCOc2ccc3c(c2)CN(CC(F)(F)F)C(=O)[C@H](CC(=O)O)C3)n1` here?
Its Potency is 0.501 µM (active).

And the Potency (Tov112D)?
The Potency was “inactive”.

Which Potency (Tov-21-G) does the source give for `NC(=O)c1cccc2[nH]c(-c3ccc(C4CCCN4)cc3F)nc12` (configuration not stated) here?
Its Potency is 12.6 µM (active).

And the Potency (Tov112D)?
The Potency was 15.8 µM (active).

Which Potency (Tov-21-G) does the source give for `O=C([C@@H]1CCCN(c2ccc3[nH]c(C4(n5cc(Cl)cn5)CC4)nc3n2)C1)N1CCCC1` here?
Its Potency is “inactive”.

And the Potency (Tov112D)?
Its Potency is “inactive”.

How did the Potency (Tov-21-G) turn out when `COc1c(C(C)C)c(O)c(O)c2c1C(OC)[C@H]1OC(=O)[C@@]23CCCC(C)(C)[C@H]13` (some centres not stated) was run?
The Potency was “inactive”.

What about the Potency (Tov112D) of the same compound?
Its Potency is “inactive”.

For `O=C(COc1ccc(C(=O)c2ccccc2)cc1)NC1CCN(Cc2ccccc2)CC1`, which Potency (Tov-21-G) is on record?
The Potency was “inactive”.

What about the Potency (Tov112D) of the same compound?
The Potency was “inactive”.

With `CCCC(Nc1nc(-c2ccc(NC(=O)NCC)c(OC)c2)ncc1C)c1cccnc1` (configuration not stated) as the compound, how does the Potency (Tov-21-G) read?
The Potency was 0.316 µM (active).

And the Potency (Tov112D)?
Its Potency is 0.158 µM (active).

`O=C(Nc1ccccc1Cl)c1cnc2ccc(C3CCNCC3)cn12` was tested. Which Potency (Tov-21-G) did it give?
Its Potency is 1.58 µM (active).

And the Potency (Tov112D)?
The Potency was “inactive”.

Which results are given for `CCOc1nc(NC(=O)Cc2cc(OC)ccc2OC)cc(N)c1C#N`?
Potency (Tov-21-G): inactive; Potency (Tov112D): inactive

What does the source list for `O=C(NCCN1CCC(n2c(=O)[nH]c3ccccc32)CC1)c1cc2cc(F)ccc2[nH]1`?
Potency (Tov-21-G): inactive; Potency (Tov112D): inactive

How did the Potency (Tov-21-G) turn out when `CCOC(=O)C1(CCOc2ccccc2)CCN(Cc2ccc(O)c(Cl)c2)CC1` was run?
The Potency was “inactive”.

And the Potency (Tov112D)?
Its Potency is “inactive”.

How did the Potency (Tov-21-G) turn out when `N#CC(CCCN1CCN(/N=C/c2cccnc2)CC1)(c1ccccc1)c1ccccc1` was run?
Its Potency is “inactive”.

And the Potency (Tov112D)?
Its Potency is “inactive”.

Which Potency (Tov-21-G) does the source give for `C1=Cc2ccccc2C(=C2CCN(CCCCc3nn[nH]n3)CC2)c2ccccc21` here?
Its Potency is “inactive”.

What about the Potency (Tov112D) of the same compound?
The Potency was “inactive”.

Which Potency (Tov-21-G) does the source give for `CC(C)(CNC(=O)c1cccc(-c2noc(C(F)(F)F)n2)c1)c1coc(-c2ccccc2)n1` here?
The Potency was “inactive”.

What about the Potency (Tov112D) of the same compound?
Its Potency is “inactive”.

Which Potency (Tov-21-G) does the source give for `COc1ccc(OC)c(-c2ccc(NC(=O)c3ccncc3F)cc2)c1` here?
Its Potency is “inactive”.

What about the Potency (Tov112D) of the same compound?
The Potency was “inactive”.

With `Cc1ccc(C)c(NC(=O)[C@@H]2CCCN2S(=O)(=O)c2cccc3cccnc23)c1` as the compound, how does the Potency (Tov-21-G) read?
Its Potency is “inactive”.

What about the Potency (Tov112D) of the same compound?
The Potency was “inactive”.

With `CNCc1cc(-c2ccccc2F)n(S(=O)(=O)c2cccnc2)c1` as the compound, how does the Potency (Tov-21-G) read?
Its Potency is “inactive”.

What about the Potency (Tov112D) of the same compound?
Its Potency is “inactive”.

How did the Potency (Tov-21-G) turn out when `CC1=CC2/C=C(\C)CCC(O)C(=O)C(O)CC(=O)C23C(=O)NC(CC(C)C)C3C1C` (configuration not stated) was run?
Its Potency is “inactive”.

What about the Potency (Tov112D) of the same compound?
The Potency was “inactive”.

With `O=S(=O)(Nc1ccccc1N1CCCCC1)c1ccc(Cl)s1` as the compound, how does the Potency (Tov-21-G) read?
The Potency was “inactive”.

And the Potency (Tov112D)?
Its Potency is “inactive”.

With `CC(C)(C)Sc1c(CC(C)(C)C(=O)O)n(Cc2ccc(Cl)cc2)c2ccc(OCc3ccc4ccccc4n3)cc12` as the compound, how does the Potency (Tov-21-G) read?
Its Potency is “inactive”.

What about the Potency (Tov112D) of the same compound?
The Potency was “inactive”.

For `CCOC(=O)c1cnc2ccc(-c3cncc(NS(=O)(=O)c4ccccc4)c3)cn12`, which Potency (Tov-21-G) is on record?
Its Potency is 4.47 µM (active).

What about the Potency (Tov112D) of the same compound?
Its Potency is 1.41 µM (active).

Which Potency (Tov-21-G) does the source give for `CC(C)(CO)c1cc2cc(NC(=O)C3(c4ccc5c(c4)OC(F)(F)O5)CC3)c(F)cc2n1CC(O)CO` (configuration not stated) here?
The Potency was “inactive”.

What about the Potency (Tov112D) of the same compound?
The Potency was “inactive”.

What does the source list for `CCC(C)c1ccc(NC(=O)Cn2cnc3c2c(=O)n(C)c(=O)n3C)cc1` (configuration not stated)?
Potency (Tov-21-G): inactive; Potency (Tov112D): inactive

`Nc1nc2c(c(N3CC[C@@H](N)C3)n1)CCCc1ccccc1-2` was tested. Which Potency (Tov-21-G) did it give?
Its Potency is “inactive”.

And the Potency (Tov112D)?
The Potency was “inactive”.

With `Cc1ccc(-c2cn3c4c(sc3n2)CCCC4)cc1` as the compound, how does the Potency (Tov-21-G) read?
Its Potency is 12.6 µM (active).

And the Potency (Tov112D)?
The Potency was 12.6 µM (active).

For `CN(c1ccc(NC(=O)Nc2ccccc2)cc1)S(=O)(=O)c1cnn(-c2ccc(F)cc2)c1`, which Potency (Tov-21-G) is on record?
The Potency was “inactive”.

And the Potency (Tov112D)?
The Potency was “inactive”.
